# Measured values taken from PubChem BioAssay (EPA / NIEHS).
# Results filed as inconclusive are left out. The source made the active and inactive calls. How the source made its calls, unless noted: active means hit-call score of the fitted dose curve at least 0.9, where 1 is the maximum; inconclusive means response in the unintended direction; inactive means score below 0.9.
# How the values were obtained:
# PGR (gene 5241) = PGR (gene 5241) (UniProt P06401); experiment: TOX21_PR_LUC_Followup_Antagonist: Tox21 HEK293 Progesterone Receptor (PR) Antagonism Luciferase Follow-Up Assay (AID 2283938);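 further: curve fitted upward as signal gain over DMSO baseline despite antagonist label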
# How it was run: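 HEK293-PR-A-luc cells, 3,000/well, preincubated 5 h at 37C before compound addition in DMSO; 16 h compound exposure at 37C. ONE-Glo luciferase luminescence read after 30 min at room temperature, fitted relative to DMSO baseline.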
# [1] = TOX21_PR_LUC_Followup_Antagonist_viability: Viability Assessment in the Tox21 HEK293 Progesterone Receptor (PR) Antagonism Luciferase Follow-Up Assay (AID 2283940)
# How it was run: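 HEK293-PR-A-luc cells kept in charcoal-stripped FBS medium were plated 5 h before compound addition, then exposed 16 h at 37C; viability read as cellular ATP by luciferase luminescence, loss of signal indicating cytotoxicity.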
# [2] = TOX21_PR_LUC_Followup_Agonist_viability: Viability Assessment in the Tox21 HEK293 Progesterone Receptor (PR) Agonism Luciferase Follow-Up Assay (AID 2283941);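 further: loss of signal means cytotoxicity so actives lower viability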
# How it was run: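 HEK293-PR-A-luc cells, kept in 10% charcoal-stripped FBS medium, were treated with compounds for 16 h at 37C. Viability read as cellular ATP by luciferase-coupled luminescence; loss of signal indicates cytotoxicity.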
# [3] = molecular target: T1, Thyroid hormone receptor alpha (Rattus norvegicus) + Thyroid hormone receptor beta (Rattus norvegicus) (UniProt P18113+P63059); experiment: TOX21_TR_LUC_GH3_Agonist_Followup: Tox21 GH3 Thyroid Hormone Receptor Agonism Luciferase Follow-Up Assay (AID 2283939)
# How it was run: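 Rat GH3 cells (1,500/well) in serum-free assay medium, treated with 15-point series, 92 uM to 5 nM final, for 24 h at 37C. Luciferase via ONE-Glo luminescence; gain of signal fitted against DMSO, T3 positive control.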
# THRA (gene 7067) [4] = molecular target: THRA (gene 7067) (UniProt P10827); experiment: TOX21_TRA_COA_Agonist_Followup_ratio: Tox21 Thyroid Hormone Receptor alpha Agonism through Coactivator Recruitment Follow-Up Assay, Ratio (AID 2283948; active means hit-call score of the fitted dose curve at least 0.9, where 1 is the maximum; inactive means score below 0.9)
# How it was run: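 Cell-free TR-FRET: GST-tagged TRα LBD (2.5 nM) with 0.10% BSA and compound, then fluorescein-SRC-2 peptide (200 nM) and Tb-anti-GST antibody (2 nM). Readout 520:495 nm ratio (ex 340 nm), normalized to DMSO (0%) and T3 (100%).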
# THRB (gene 7068) [5] = molecular target: THRB (gene 7068) (UniProt P10828); experiment: TOX21_TRB_BLA_Agonist_Followup_ratio: Tox21 Thyroid Hormone Receptor beta Agonism Beta-lactamase (BLA) Follow-Up Assay, Ratio (AID 2283954)
# How it was run: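 Human TRβ LBD–GAL4 DBD fusion in GeneBLAzer UAS-bla HEK293T cells; 11 concentrations in triplicate, 18 h at 37°C/5% CO2, T3 as agonist control. CCF4-AM substrate 2 h at room temperature; 460:530 nm ratio fitted for gain of signal versus DMSO.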
# [6] = molecular target: T1, Thyroid hormone receptor alpha (Rattus norvegicus) + Thyroid hormone receptor beta (Rattus norvegicus); experiment: TOX21_TR_LUC_GH3_Antagonist_Followup: Tox21 GH3 Thyroid Hormone Receptor Antagonism Luciferase Follow-Up Assay (AID 2283942)
# How it was run: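 Confirmatory qHTS, antagonist mode: T3 (1.0 nM final) + test cpd, 15 conc, 92 uM–5nM final, GH3 rat pituitary line, 24 h, 37C. Luc reporter, RLU vs DMSO.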
# THRA (gene 7067) [7] = molecular target: THRA (gene 7067) (UniProt P10827); experiment: TOX21_TRA_COA_Antagonist_Followup_ratio: Tox21 Thyroid Hormone Receptor alpha Antagonism through Coactivator Recruitment Follow-Up Assay, Ratio (AID 2283953)
# How it was run: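 520:495 nm emission ratio (excitation 340 nm) reports fluorescein-SRC-2 peptide recruitment to GST-TRα LBD by TR-FRET with Tb anti-GST antibody. Values were normalized to DMSO (0%) and T3 control wells (100%); loss of signal indicated antagonism.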
# THRB (gene 7068) [8] = molecular target: THRB (gene 7068) (UniProt P10828); experiment: TOX21_TRB_BLA_Antagonist_Followup_ratio: Tox21 Thyroid Hormone Receptor beta Antagonism Beta-lactamase (BLA) Follow-Up Assay, Ratio (AID 2283958)
# How it was run: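 HEK293T cells with a GAL4-TRb LBD fusion and UAS-bla reporter, 3,000 cells/well in phenol red-free DMEM with 2% charcoal-stripped FBS. Exposed 18 h at 37C to 11 concentrations in triplicate; CCF4 460:530 nm ratio after 2 h, DMSO-referenced.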
# [9] = TOX21_TRB_BLA_Antagonist_Followup_viability: Viability Assessment in the Tox21 Thyroid Hormone Receptor beta Antagonism Beta-lactamase (BLA) Follow-Up Assay (AID 2283961)
# Source text: The GeneBLAzer TRb-UAS-bla HEK293T assay kit for human TRb (ThermoFisherScientific Catalog No. K1684) was used as a secondary assay for specificity (TRb-bla).This assay contained the ligand-binding domain (LBD) of the human TRb fused to the DNA-binding domain of GAL4 stably integrated in the GeneBLAzer UAS-bla HEK293Tcell line. The reporter gene, b-lactamase, is under the transcriptional control of a UAS that binds the GAL4 DNA-binding domain. A cell viability assay was run in parallel for these cells as well using the CellTiter-Glo viability assay kit.TOX21_TRB_BLA_Antagonist_Followup_viability is a component of the TOX21_TRB_BLA_Antagonist_Followup assay. This component measures cell viability using the CellTiter-Glo Luciferase-coupled ATP quantitation.TOX21_TRB_BLA_Antagonist_Followup_viability used a type of viability reporter where loss-of-signal activity can be used to understand changes in the cell viability. Furthermore, this assay endpoint can be referred to as a secondary readout, because this assay has produced multiple assay endpoints where this one serves a viability function. To generalize the intended target to other relatable targets, this assay endpoint is annotated to the cell cycle intended target family, where the subfamily is cytotoxicity. […]
# Chain of THRB (gene 7068) (P10828 whole entry, looked up, the tested form may be a part): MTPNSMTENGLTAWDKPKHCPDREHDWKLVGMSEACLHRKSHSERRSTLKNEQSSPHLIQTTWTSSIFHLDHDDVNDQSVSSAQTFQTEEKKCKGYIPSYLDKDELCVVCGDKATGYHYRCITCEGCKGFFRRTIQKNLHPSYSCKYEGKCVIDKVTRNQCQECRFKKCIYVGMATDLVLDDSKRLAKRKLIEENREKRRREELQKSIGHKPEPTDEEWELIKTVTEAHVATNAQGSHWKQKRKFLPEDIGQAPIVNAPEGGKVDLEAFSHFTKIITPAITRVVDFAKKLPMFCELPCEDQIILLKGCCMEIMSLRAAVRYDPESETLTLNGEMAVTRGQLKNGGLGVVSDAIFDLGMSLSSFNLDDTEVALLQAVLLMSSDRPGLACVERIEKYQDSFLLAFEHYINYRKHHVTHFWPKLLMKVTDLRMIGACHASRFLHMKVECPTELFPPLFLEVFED
# Chain of THRA (gene 7067) (P10827 whole entry, looked up, the tested form may be a part): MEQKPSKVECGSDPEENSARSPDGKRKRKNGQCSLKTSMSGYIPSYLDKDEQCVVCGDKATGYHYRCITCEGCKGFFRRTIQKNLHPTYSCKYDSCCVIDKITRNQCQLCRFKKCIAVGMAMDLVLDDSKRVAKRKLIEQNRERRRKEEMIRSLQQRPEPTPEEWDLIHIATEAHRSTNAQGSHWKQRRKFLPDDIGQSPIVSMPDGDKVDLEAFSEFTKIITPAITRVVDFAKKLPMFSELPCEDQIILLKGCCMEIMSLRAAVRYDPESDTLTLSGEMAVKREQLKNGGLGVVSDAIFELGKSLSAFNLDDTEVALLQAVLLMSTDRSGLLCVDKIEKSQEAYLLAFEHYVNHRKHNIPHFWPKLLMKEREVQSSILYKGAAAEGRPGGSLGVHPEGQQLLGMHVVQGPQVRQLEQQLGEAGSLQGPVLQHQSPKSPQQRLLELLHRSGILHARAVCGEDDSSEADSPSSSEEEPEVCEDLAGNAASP
# T1 sequence (P63059 whole entry, looked up): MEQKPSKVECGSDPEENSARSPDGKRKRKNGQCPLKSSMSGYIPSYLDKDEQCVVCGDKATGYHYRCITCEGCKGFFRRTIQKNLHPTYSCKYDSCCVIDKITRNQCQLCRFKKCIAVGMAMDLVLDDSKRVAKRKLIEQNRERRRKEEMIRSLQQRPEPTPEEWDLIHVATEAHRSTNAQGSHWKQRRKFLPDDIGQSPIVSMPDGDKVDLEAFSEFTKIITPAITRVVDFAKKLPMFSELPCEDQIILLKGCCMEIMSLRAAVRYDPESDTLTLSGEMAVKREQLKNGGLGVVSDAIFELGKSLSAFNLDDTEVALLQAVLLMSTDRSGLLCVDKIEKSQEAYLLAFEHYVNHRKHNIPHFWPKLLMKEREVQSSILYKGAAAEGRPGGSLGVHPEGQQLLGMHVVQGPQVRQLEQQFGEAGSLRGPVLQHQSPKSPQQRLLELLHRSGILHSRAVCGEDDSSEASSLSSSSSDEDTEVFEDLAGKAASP
# T1 sequence (P18113 whole entry, looked up): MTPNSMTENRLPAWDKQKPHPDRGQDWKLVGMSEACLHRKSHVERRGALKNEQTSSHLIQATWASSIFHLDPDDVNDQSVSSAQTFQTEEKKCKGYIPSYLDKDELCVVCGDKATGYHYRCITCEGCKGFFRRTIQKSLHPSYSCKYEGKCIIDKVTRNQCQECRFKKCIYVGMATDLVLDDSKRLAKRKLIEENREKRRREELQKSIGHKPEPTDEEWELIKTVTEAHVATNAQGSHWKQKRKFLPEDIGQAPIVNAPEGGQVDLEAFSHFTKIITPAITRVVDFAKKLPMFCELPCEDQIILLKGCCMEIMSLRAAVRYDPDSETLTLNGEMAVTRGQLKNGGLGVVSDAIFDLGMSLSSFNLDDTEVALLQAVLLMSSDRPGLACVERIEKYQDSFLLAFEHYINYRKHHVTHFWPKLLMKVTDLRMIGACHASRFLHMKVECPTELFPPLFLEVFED
# Chain of PGR (gene 5241) (P06401 whole entry, looked up): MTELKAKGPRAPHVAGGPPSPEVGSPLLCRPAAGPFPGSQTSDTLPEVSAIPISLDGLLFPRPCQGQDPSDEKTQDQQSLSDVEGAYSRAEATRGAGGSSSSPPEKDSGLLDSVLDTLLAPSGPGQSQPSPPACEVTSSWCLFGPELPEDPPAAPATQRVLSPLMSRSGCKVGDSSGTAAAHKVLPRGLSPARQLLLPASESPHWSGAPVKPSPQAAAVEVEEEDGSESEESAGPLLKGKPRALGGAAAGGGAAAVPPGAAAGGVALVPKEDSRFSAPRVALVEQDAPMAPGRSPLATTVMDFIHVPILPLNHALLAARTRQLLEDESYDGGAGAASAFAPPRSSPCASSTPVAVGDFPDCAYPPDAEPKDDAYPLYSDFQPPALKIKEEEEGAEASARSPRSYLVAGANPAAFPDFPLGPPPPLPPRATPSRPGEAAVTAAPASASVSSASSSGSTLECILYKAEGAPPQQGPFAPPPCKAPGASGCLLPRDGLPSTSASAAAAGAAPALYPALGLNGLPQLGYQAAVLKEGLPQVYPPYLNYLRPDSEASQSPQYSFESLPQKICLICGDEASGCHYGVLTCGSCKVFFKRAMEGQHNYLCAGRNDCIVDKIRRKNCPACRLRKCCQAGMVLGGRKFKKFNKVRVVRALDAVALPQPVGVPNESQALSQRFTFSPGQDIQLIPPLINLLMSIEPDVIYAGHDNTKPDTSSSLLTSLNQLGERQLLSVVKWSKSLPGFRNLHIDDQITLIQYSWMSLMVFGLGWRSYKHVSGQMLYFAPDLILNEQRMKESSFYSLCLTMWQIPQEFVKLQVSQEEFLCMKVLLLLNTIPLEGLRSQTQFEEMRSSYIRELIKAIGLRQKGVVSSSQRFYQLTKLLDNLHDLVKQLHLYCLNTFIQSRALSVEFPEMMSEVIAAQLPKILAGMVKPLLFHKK
structure (smiles),measurement,setting,value
N#Cc1ccc(CC(=O)c2cccc(C(F)(F)F)c2)cc1,AC50,PGR (gene 5241),32 µM (active)
same,outcome,[1],inactive
same,outcome,[2],inactive
O=C(Nc1ccc2c(c1)Cc1ccccc1-2)C(F)(F)F,AC50,PGR (gene 5241),62.9 µM (active)
same,outcome,[1],inactive
same,outcome,[2],inactive
C[C@H](CCC(=O)NCC(=O)O)[C@H]1CC[C@H]2[C@@H]3[C@H](O)C[C@@H]4C[C@H](O)CC[C@]4(C)[C@H]3C[C@H](O)[C@]12C,outcome,[3],inactive
same,outcome,THRA (gene 7067) [4],inactive
same,outcome,THRB (gene 7068) [5],inactive
Clc1ccc(C(c2ccccc2Cl)C(Cl)Cl)cc1 (configuration not stated),AC50,PGR (gene 5241),13.1 µM (active)
CCCOC(=O)c1c(Cl)c(Cl)c(Cl)c(Cl)c1C(=O)OCCC,AC50,PGR (gene 5241),21.2 µM (active)
same,outcome,[1],inactive
same,outcome,[2],inactive
Cc1cc(C)nc(NS(=O)(=O)c2ccc(N)cc2)n1,outcome,[3],inactive
same,outcome,THRA (gene 7067) [4],inactive
OCCCCC(O)CO (configuration not stated),outcome,[3],inactive
same,outcome,THRA (gene 7067) [4],inactive
same,outcome,THRB (gene 7068) [5],inactive
CC(=O)Nc1ccc(C(=O)CCl)cc1,outcome,THRA (gene 7067) [4],inactive
Oc1c(Cl)cc(Cl)c(Cl)c1Cc1c(O)c(Cl)cc(Cl)c1Cl,AC50,[6],12.7 µM (active)
same,outcome,THRA (gene 7067) [7],inactive
same,AC50,THRB (gene 7068) [8],20 µM (active)
same,AC50,[9],8.64 µM (active)
O=c1c(O)c(-c2ccc(O)cc2)oc2cc(O)cc(O)c12,outcome,[1],inactive
same,outcome,[2],inactive
C=C1CC[C@H](O)C/C1=C/C=C1\CCC[C@]2(C)[C@@H]([C@H](C)/C=C/[C@H](C)C(C)C)CC[C@@H]12,outcome,PGR (gene 5241),inactive
same,outcome,[1],inactive
O=Cc1ccccc1S(=O)(=O)O,outcome,[3],inactive
same,outcome,THRA (gene 7067) [4],inactive
CCOC(=O)C(C#N)=C(c1ccccc1)c1ccccc1,AC50,PGR (gene 5241),23 µM (active)
same,outcome,[1],inactive
same,outcome,[2],inactive
